# Results: PubChem BioAssay
# System: Wnt5a (protein binding on small-molecule microarray)
# Assay: Wnt5a binders on small-molecule microarray, primary screen, biophysical, 635/667 nm fluorescence (AID 1142);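 further: fluorescence read at 667 nm with signal to noise per printed feature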
# Details: 635 nm fluorescence, higher = more signal
row,Structure (SMILES),composite z-score
1,C=CC[C@@H]1C=C[C@H](ON=C2c3cc(OC)ccc3O[C@H](c3cccc(OC)c3)[C@H]2O)[C@@H](CO)O1,-0.0596
2,COCCOC(=O)N1C(=O)[C@@]2(c3cc(C#CCNC(N)=O)ccc31)[C@H](c1ccc(O)cc1)N1[C@H](c3ccccc3)[C@H](c3ccccc3)OC(=O)[C@H]1[C@@H]2C(=O)N1CCCCCCC1,0.272
3,CC(C)(C)N1C(=O)[C@H]2[C@H]3[C@H](O)[C@H](O)CC(=NOCc4ccccc4)[C@@H]3CC[C@H]2C1=O,0.351
4,O=C1C[C@]2(c3ccc([N+](=O)[O-])cc3)C(=O)N(CCN3CCOCC3)c3cc(CO)ccc3[C@H]2N1CC12CC3CC(CC(C3)C1)C2,-0.433
5,CC[C@@H](c1ccccc1)n1c(=O)n2n(c1=O)[C@H]1[C@H](O)[C@@H]3O[C@@H]3C(=NOCC(C)C)[C@H]1CC2,-0.11
6,O=C1[C@H]2[C@H]3[C@H](O)[C@H](O)CC(=NO[C@@H]4O[C@H](CO)[C@@H](O)[C@H](O)[C@H]4O)[C@@H]3CC[C@H]2C(=O)N1Cc1ccc2c(c1)OCO2,0.163
7,CC(C)=C1C(=O)C(c2ccccc2)=C2CN3C(=O)N(CCc4ccccc4)C(=O)[C@]3(Cc3ccc(F)cc3)[C@H]21,-0.506
8,CO[C@@H]1COC(=O)CCC[C@@H](C)[C@H](OC)COC(=O)[C@H](Cc2ccccc2)NC(=O)CC=C[C@H]1C,-0.706
9,Cc1ccc(F)cc1S(=O)(=O)N[C@@H]1CCN(Cc2ccc(CC(C)C)cc2)C1,-0.524
10,CC(C)[Si]1(C(C)C)O[C@@H](c2ccccc2)c2cc(C3CC3)nc(-c3ccccc3)c21,-0.0654
11,COC(=O)[C@@]1(Cc2ccc(F)cc2)[C@H]2c3cc(C(=O)N(C)C)n(Cc4ccc(OC)c(OC)c4)c3C[C@H]2CN1C(=O)c1ccccc1,0.702
12,CCOC(=O)CCN1C(=O)[C@H]2[C@H]3[C@H](O)C=CC(=O)[C@@H]3CC[C@H]2C1=O,-0.244
13,C[C@H](c1ccccc1)N1C(=O)[C@H]2[C@@H]3C(=CC[C@H]2C1=O)C(=O)[C@H]1O[C@H]1[C@H]3O,-0.103
14,CS(=O)(=O)CCOC(=O)C1=CC(CCCO)=CC(c2cccs2)N(Cc2cccc(OC(F)(F)F)c2)C=C1C(=O)OCCS(C)(=O)=O (configuration not stated),0.141
15,O=C1[C@H]2[C@H]3[C@H](O)[C@H](O)CC(=NO[C@@H]4O[C@H](CO)[C@@H](O)[C@H](O)[C@H]4O)[C@H]3CC[C@H]2C(=O)N1Cc1ccc2c(c1)OCO2,-0.228
16,Cc1cc2c(nc1C)CCCN2CC(C)ON=C1[C@H]2CCn3c(=O)n(-c4ccccc4)c(=O)n3[C@H]2[C@H](O)[C@@H]2O[C@H]12 (some centres not stated),0.337
17,Cc1cc(C)c(-c2cc([C@H](C)ON=C3[C@H]4CCn5c(=O)n(-c6ccccc6)c(=O)n5[C@H]4[C@H](O)[C@@H]4O[C@H]34)on2)c(C)c1,0.266
18,COc1ccc([Si](C)(C)[C@@H]2[C@@H](CCO)O[C@]3(C(=O)N(Cc4ccc(NC(C)=O)cc4)c4ccccc43)[C@H]2C)cc1,0.913
19,c1ccc(C2NCCc3c2[nH]c2ccccc32)cc1 (configuration not stated),-0.18
20,CC(=O)C[C@H](O)[C@@H](NC(=O)OC(C)(C)C)C(C)C,-0.388
21,CO[C@H]1O[C@H](CO)[C@@H](OC(=O)Nc2ccc(C#N)cc2)[C@H](OC(=O)c2cc3ccccc3[nH]2)[C@H]1OC(=O)c1cc2ccccc2[nH]1,0.436
22,CO[C@@H]1COC(=O)[C@@H]2CCCN2C(=O)[C@@H](C)COC(=O)[C@H](COCc2ccccc2)NC(=O)CC=C[C@H]1C,-0.127
23,COc1ccc(O[C@H]2C=C[C@@H](c3ccccc3)O[C@@H]2COC(=O)CCC(C)=NO[C@H](C)c2cn([C@@H]3COC[C@H]3O)nn2)cc1,0.276
24,CC(CCC(=O)OC[C@H]1O[C@H](C#Cc2ccccc2)C=C[C@@H]1Oc1ccc(C)cc1)=NO[C@@H](C)c1cn([C@H](CO)Cc2ccccc2)nn1,0.204
25,CO[C@H]1COC(=O)[C@H](C)COC(=O)CC=C[C@@H](C)[C@H](OC)COC(=O)CC=C[C@@H]1C,0.185
26,CCc1cccc(NC(=O)O[C@H]2[C@H](OC(=O)Nc3ccc4c(c3)OCO4)[C@@H](OC(=O)Nc3ccc4c(c3)OCO4)[C@@H](OC)O[C@@H]2CO)c1,0.546
27,CCOC(=O)C[C@H]1[C@H](OC(=O)c2cc3ccccc3oc2=O)[C@@H](NC(=O)c2ccc3ccccc3n2)c2cc(OCCCO)ccc2N1C(=O)c1ccccc1,0.537
